# Of roughly 7,900 targets only a part is listed; those with a hit were picked by preference. About 0.6% of all pairs of compound and target were hits. Unmarked numbers belong to inactive results.
# Compound: CC1=C(C2=C(C=C1)C(=O)C3=CC=CC=C3N2CCCN)C
# Test: log2 fold change, soluble protein after heating vs DMSO (PISA); higher = thermal stabilisation; K562 cells, 10 uM, 30 min; active = over 0.2 and 3.5 SD of the protein, either way, in both replicates (recomputed)
# How it was run: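 Soluble protein was defined as the supernatant after 21,000xg for 90 min. It came from K562 cells at 2×10^6 cells/mL given 10 μM compound for 30 min, heated in aliquots for 3 min across 48°C-58°C, pooled, and extracted in PBS with 0.5% NP-40 at 4°C, and was quantified by TMTpro 16plex LC-MS/MS with equalised channel sums. Thermal stability against control samples, from duplicates, is reported as log2 fold change.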
# Sequence of UniProt P05455 (P05455 whole entry, looked up): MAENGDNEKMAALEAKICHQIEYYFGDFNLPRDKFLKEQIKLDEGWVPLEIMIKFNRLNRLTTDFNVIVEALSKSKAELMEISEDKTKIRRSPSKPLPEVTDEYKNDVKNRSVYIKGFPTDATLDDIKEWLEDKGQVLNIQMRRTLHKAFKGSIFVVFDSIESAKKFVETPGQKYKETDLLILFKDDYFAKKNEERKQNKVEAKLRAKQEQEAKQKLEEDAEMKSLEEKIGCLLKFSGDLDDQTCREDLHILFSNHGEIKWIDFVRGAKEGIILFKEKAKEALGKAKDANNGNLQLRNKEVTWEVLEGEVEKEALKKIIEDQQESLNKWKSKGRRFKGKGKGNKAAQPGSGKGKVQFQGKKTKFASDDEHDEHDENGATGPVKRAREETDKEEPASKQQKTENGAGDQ
# Sequence of UniProt Q8N357 (Q8N357 whole entry, looked up): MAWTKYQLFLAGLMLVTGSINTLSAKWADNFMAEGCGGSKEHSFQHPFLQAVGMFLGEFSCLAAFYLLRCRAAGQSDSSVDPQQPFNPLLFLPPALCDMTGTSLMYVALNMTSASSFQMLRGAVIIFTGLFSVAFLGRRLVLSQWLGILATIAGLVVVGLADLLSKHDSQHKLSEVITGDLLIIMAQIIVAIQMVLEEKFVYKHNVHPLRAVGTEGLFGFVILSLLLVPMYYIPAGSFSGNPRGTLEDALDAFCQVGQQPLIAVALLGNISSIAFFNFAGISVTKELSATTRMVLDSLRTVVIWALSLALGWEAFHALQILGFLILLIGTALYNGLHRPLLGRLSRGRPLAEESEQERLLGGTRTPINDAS
# Sequence of UniProt Q969S0 (Q969S0 whole entry, looked up): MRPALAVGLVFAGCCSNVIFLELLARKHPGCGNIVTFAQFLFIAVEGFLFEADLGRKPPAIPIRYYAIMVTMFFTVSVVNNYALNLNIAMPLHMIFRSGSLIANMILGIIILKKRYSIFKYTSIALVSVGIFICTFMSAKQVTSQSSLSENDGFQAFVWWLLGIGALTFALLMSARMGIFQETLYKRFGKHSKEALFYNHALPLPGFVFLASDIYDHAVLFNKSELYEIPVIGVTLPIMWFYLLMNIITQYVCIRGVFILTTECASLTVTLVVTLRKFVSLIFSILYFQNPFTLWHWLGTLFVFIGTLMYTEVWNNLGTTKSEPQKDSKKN
# Sequence of UniProt O95772 (O95772 whole entry, looked up): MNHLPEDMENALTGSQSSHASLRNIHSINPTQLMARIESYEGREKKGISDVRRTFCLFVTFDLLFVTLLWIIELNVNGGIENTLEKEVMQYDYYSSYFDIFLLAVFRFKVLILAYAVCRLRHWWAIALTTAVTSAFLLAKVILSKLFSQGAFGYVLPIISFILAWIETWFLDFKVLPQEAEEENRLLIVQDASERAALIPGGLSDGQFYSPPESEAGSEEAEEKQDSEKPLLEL
# Sequence of UniProt Q969X1 (Q969X1 whole entry, looked up): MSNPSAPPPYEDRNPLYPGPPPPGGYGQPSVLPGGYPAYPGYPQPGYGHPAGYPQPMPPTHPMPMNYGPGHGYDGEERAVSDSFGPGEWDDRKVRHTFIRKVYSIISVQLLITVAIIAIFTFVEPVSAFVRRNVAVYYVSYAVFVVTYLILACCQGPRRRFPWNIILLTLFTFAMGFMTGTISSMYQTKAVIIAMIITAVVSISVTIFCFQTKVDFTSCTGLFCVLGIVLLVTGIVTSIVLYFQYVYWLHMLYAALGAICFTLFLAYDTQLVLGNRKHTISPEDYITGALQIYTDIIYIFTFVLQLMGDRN
# Sequence of UniProt P12931 (P12931 whole entry, looked up): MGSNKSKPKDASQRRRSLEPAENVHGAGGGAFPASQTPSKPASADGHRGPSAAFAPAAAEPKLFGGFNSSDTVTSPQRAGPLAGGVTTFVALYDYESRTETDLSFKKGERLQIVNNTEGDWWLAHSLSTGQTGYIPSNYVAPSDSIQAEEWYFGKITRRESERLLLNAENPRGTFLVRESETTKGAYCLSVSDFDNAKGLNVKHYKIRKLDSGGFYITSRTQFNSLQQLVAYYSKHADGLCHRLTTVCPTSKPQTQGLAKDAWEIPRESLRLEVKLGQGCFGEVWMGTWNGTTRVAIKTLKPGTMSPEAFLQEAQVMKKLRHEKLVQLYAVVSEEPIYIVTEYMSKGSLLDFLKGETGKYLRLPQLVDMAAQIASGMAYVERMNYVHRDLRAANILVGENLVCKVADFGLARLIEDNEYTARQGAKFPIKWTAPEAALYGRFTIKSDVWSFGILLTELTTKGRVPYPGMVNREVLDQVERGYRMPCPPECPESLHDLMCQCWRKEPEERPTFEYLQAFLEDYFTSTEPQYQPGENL
# Sequence of UniProt Q15582 (Q15582 whole entry, looked up): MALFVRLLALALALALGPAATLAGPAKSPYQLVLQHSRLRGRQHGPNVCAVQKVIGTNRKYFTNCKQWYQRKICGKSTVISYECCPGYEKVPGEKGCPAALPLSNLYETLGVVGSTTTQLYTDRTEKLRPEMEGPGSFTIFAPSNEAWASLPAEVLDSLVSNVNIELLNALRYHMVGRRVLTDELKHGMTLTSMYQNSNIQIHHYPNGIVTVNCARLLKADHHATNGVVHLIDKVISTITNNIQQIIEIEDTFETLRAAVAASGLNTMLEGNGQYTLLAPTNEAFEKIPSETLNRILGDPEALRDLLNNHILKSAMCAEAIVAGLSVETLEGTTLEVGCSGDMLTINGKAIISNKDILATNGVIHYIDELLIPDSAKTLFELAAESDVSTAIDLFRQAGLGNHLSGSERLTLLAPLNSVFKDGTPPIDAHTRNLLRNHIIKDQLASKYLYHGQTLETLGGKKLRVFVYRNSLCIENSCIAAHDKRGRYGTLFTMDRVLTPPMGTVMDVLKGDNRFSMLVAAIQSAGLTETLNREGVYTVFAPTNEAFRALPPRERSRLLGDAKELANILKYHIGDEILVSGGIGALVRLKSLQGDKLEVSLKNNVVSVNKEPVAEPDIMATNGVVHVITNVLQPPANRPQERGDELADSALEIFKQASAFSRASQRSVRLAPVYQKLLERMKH
# Sequence of UniProt Q02447 (Q02447 whole entry, looked up): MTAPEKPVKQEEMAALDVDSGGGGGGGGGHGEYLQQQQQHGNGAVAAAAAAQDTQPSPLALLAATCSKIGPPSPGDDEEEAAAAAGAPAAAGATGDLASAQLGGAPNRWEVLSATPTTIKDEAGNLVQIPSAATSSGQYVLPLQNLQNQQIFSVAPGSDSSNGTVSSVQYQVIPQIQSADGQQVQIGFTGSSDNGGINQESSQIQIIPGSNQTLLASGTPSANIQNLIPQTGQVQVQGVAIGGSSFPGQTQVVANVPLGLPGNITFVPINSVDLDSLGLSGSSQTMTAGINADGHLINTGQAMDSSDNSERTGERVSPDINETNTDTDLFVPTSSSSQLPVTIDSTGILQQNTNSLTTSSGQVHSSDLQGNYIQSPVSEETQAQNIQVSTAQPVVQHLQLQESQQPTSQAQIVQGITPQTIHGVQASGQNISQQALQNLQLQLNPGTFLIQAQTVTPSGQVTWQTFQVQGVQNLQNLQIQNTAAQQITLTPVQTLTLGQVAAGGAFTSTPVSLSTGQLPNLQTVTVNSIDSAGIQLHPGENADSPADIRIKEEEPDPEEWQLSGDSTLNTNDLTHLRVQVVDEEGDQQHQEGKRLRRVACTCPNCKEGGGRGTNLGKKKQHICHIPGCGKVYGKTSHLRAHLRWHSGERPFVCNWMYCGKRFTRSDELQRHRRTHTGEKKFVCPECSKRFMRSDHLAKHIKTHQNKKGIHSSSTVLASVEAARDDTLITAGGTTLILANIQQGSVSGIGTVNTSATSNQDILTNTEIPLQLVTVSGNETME
# Sequence of UniProt P23497 (P23497 whole entry, looked up): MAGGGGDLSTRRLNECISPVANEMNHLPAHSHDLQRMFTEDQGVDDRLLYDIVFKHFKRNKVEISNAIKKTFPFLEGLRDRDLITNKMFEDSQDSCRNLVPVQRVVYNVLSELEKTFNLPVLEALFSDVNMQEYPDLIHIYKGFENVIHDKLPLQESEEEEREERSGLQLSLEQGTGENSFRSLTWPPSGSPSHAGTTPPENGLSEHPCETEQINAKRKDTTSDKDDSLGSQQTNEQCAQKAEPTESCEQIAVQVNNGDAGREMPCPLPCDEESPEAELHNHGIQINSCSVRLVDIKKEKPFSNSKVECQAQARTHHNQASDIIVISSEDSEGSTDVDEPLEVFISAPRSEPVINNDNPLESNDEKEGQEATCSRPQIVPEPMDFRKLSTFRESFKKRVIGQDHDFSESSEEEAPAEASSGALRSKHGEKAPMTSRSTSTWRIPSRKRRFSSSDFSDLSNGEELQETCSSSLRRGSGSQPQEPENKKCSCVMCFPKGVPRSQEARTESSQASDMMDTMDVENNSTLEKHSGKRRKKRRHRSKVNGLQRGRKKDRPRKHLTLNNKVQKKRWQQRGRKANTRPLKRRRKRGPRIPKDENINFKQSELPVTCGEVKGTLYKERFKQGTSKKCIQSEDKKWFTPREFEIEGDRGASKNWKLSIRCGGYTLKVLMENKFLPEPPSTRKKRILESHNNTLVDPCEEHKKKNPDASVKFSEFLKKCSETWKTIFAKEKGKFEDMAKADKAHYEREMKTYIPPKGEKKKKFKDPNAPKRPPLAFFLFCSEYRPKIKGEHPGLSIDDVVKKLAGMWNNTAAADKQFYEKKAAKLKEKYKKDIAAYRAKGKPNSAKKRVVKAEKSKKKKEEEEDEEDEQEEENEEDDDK
# Sequence of UniProt Q15208 (Q15208 whole entry, looked up): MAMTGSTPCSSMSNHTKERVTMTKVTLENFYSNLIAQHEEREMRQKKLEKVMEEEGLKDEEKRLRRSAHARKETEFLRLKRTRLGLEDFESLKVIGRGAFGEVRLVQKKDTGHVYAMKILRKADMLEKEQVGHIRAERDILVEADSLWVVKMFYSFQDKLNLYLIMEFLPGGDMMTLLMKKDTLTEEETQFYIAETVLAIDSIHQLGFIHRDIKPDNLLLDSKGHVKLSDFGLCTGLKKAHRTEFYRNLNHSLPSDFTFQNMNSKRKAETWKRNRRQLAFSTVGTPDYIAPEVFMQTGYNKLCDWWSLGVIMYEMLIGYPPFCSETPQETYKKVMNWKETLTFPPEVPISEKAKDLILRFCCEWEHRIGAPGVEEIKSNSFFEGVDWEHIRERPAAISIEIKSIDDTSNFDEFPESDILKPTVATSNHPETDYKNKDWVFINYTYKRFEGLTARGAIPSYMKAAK
row,Target,log2 fold change
1,STK38 (UniProt Q15208),-0.026
2,TBC1D24 (UniProt Q9ULP9),0.142
3,TAOK3 (UniProt Q9H2K8),0.035
4,SP100 isoform 4 (UniProt P23497),-0.1
5,SLC35B4 (UniProt Q969S0),0.059
6,TBRG4 (UniProt Q969Z0),-0.171
7,TIMM10B (UniProt Q9Y5J6),0.089
8,SMIM20 isoform 2 (UniProt Q8N5G0),-0.058
9,SPTBN4 (UniProt Q9H254),-0.016
10,TGFBI (UniProt Q15582),-0.039
11,STARD3NL (UniProt O95772),0.062
12,TJP1 (UniProt Q07157),0.034
13,TANGO6 (UniProt Q9C0B7),0.006
14,TANK (UniProt Q92844),-0.053
15,SRC isoform 2 (UniProt P12931),0.02
16,SUOX (UniProt P51687),0.02
17,SNRNP40 (UniProt Q96DI7),1.03 (active)

row,Target,log2 fold change
1,SNX11 (UniProt Q9Y5W9),-0.101
2,TIMM13 (UniProt Q9Y5L4),0.092
3,TATDN2 (UniProt Q93075),-0.218
4,SLC35F6 (UniProt Q8N357),0.078
5,SMCHD1 (UniProt A6NHR9),0.406
6,SP3 (UniProt Q02447),0.607 (active)
7,SYK (UniProt P43405),-0.425
8,TIMM29 (UniProt Q9BSF4),-0.052
9,SMARCE1 (UniProt Q969G3),-0.091
10,SRSF6 (UniProt Q13247),-0.744
11,SRSF4 (UniProt Q08170),-0.379
12,SULT1A1 (UniProt P50225),0.048
13,SLC27A4 (UniProt Q6P1M0),0.104
14,SSB (UniProt P05455),-0.474 (active)
15,TLK2 isoform 2 (UniProt Q86UE8),0.282 (active)
16,TMBIM1 (UniProt Q969X1),0.089
17,STK11IP (UniProt Q8N1F8),-0.183

# — the supplement of paper PMC10849652
